Screens (PubChem)
mHTT-CaM PPI inh – mHTT-calmodulin interaction abrogation; AlphaScreen His-mHTT/GST-CaM binding, luminescence; inhibition, % at 15 µM; hit rate 3.6% among 190,000; AID 1671202
Pf apPOL block – Pf-apPOL DNA polymerase inhibition. Recombinant Pf-apPOL, molecular beacon fluorescence, 1.5 h. inhibition, % at 10 µM. hit rate 0.25% among 210,000. AID 1794808
Of the large screens only hits and unclear results are named; the others gave an inactive call; ! = a repeat was not active. Shown is part of a subset that was picked to be rich in hits. No stated cut-off is given here; in the data, active means inhibition above about 50%; inactive means the rest.

Cc1ccccc1OCC(=O)N1N=C(c2ccc(Br)cc2)CC1(O)C(F)(F)F (stereo unspecified)	mHTT-CaM PPI inh 93.0
CCN(CC(=O)N1CCCc2c1c(=O)oc1ccc(O)cc21)c1ccccc1	none
Cc1cccc(C(=O)Nc2cccc(C(=O)Nc3ccccc3Cl)c2)c1	none
CCOC(=O)C(C)Oc1ccc2cc(-c3ccc(OC)cc3)c(=O)oc2c1 (stereo unspecified)	none
CCc1nc2c(NC(=O)c3ccc(C(F)(F)F)cc3)cccn2n1	mHTT-CaM PPI inh 54.5
Oc1ccc(C2Oc3ccccc3C3CC(c4cccs4)=NN32)cc1 (stereo unspecified)	mHTT-CaM PPI inh 51.0
Cc1nc2nc(SCC(=O)NCC3CCCO3)nn2c(C)c1Cc1ccccc1Cl (stereo unspecified)	none
CC(Nc1cc(Cl)ccc1[N+](=O)[O-])C12CC3CC(CC(C3)C1)C2 (stereo unspecified)	none
CCc1ccc(O)c(N=Cc2cc(I)ccc2O)c1	mHTT-CaM PPI inh 54
COc1cccc(CNc2ccc3c(c2)ncn3C)c1O	none
O=C1CSC(c2cn(-c3ccccc3)nc2-c2cccs2)N1Cc1ccccc1 (stereo unspecified)	none
CN(CC(=O)N1CCCC1)S(=O)(=O)c1ccc2[nH]c3c(c2c1)CCCC3	none
COc1cccc(NC(=O)N2C(=O)C(=O)c3cc(Br)ccc32)c1	mHTT-CaM PPI inh 73
Cc1ccc(C(=O)N2CCCC2COc2ccc(C(=O)N3CCOCC3)cc2)cc1 (stereo unspecified)	none
O=C(c1ccsc1)N1CCC(c2nncn2-c2ccccc2)CC1	none
Nc1nc(-c2ccc3c(c2)OCO3)cs1	none
CC(C)COC(=O)NCc1ccc2c(c1)OCO2	none
O=[N+]([O-])c1ccc(COc2ccc(-c3[nH]ncc3-c3nc4ccccc4s3)c(O)c2)cc1	mHTT-CaM PPI inh 100
CN1CCN(c2ccc(/C=C(\C#N)c3nn(CCO)c(N)c3C#N)cc2[N+](=O)[O-])CC1	none
CC1CCN(C(=O)CSc2cn(Cc3ccccc3Cl)c3ccccc23)CC1	mHTT-CaM PPI inh 58.0
O=C1/C(=C/c2cccc([N+](=O)[O-])c2O)Sc2ccccc21	none
COC(=O)c1cnc2nc(C)ccc2c1Nc1ccc(Br)cc1	mHTT-CaM PPI inh 58.0
Cc1ccnc(NC(=O)CSc2ccccn2)c1	none (no result: mHTT-CaM PPI inh)
CC(C)(C)n1nc2c(c1NC(=O)c1cccc(Cl)c1)CSC2	none
CC(C)C[C@@H]1COc2cccc(N3CCN(Cc4ccccc4F)CC3)c2S(=O)(=O)N1	none
Nc1ccc2c(c1)OC1(CCCC1)O2	mHTT-CaM PPI inh 60!
O=C1/C(=C/C2CCCO2)CC/C1=C\C1CCCO1 (stereo unspecified)	mHTT-CaM PPI inh 68 (no result: Pf apPOL block)
O=C1NC(c2ccccc2[N+](=O)[O-])Nc2sc3c(c21)CCCC3 (stereo unspecified)	mHTT-CaM PPI inh 58
CC(=O)c1cccc(NC(=O)CCc2csc3nc(-c4ccccc4)cn23)c1	none
O=C(CN(c1ccccc1)S(=O)(=O)c1ccccc1)Nc1cccnc1	none
Cc1nc2ccccc2c(=O)n1Cc1ccco1	none
OC(COC12CC3CC(CC(C3)C1)C2)CN1CCN(c2cccc(C(F)(F)F)c2)CC1 (stereo unspecified)	none
COCCCn1c(=N)c(C(=O)NCCN2CCOCC2)cc2c(=O)n3ccccc3nc21	none
Cc1nn(C)cc1CN1CCC(c2nc(C3CC3)n[nH]2)CC1	none
O=C(O)c1ccc(-c2nc3ccc(-c4ccc5nc(-c6ccc(C(=O)O)cc6)[nH]c5c4)cc3[nH]2)cc1	Pf apPOL block 85.7 (no result: mHTT-CaM PPI inh)
CC(=O)N1c2c(cc(Br)cc2S(=O)(=O)Nc2ccc(C(F)(F)F)cc2)CC1C (stereo unspecified)	mHTT-CaM PPI inh 91.0
COc1cccc(-c2noc(C3CCCN3C(=O)Nc3ccc(Br)cc3)n2)c1 (stereo unspecified)	none
Cc1ccc(N=C2C(=O)Nc3ccccc32)c(C)c1	none
Cc1cc(C(N)=NOC(=O)C(C)(C)C)cc(C(N)=NOC(=O)C(C)(C)C)c1	none (no result: mHTT-CaM PPI inh)
O=[N+]([O-])c1ccc(C2Nc3ccc(Cl)cc3C(c3ccccc3)O2)cc1 (stereo unspecified)	mHTT-CaM PPI inh 82
CC(C)n1cc2cc(C(=O)N(C)Cc3ccccc3)sc2c1	mHTT-CaM PPI inh 86.2
COc1ccccc1-c1nc(C(=O)NC2CC2)cs1	none
Cc1cc(C)n(-c2ccnc(NCc3cccnc3)n2)n1	none
COc1cccc(C2C=C(c3ccc(Br)cc3)Nc3nnnn32)c1OC (stereo unspecified)	none
O=C1C(=Cc2ccccc2Cl)Oc2cc(O)ccc21	none
Cc1ccc(NC(=O)Cn2c(N3CCCC3)nc(C)cc2=O)c(C)c1	none
COc1ccc(C(=O)Nc2cccc(-c3cn4c(C)csc4n3)c2)c(OC)c1	none
COc1cccc(C2C=C(c3ccc(Br)cc3)Nc3ncnn32)c1OC (stereo unspecified)	mHTT-CaM PPI inh 66
CN(C)c1cccc(C(=O)NCC2CCN(c3cc(-c4ccccn4)[nH]n3)CC2)c1	mHTT-CaM PPI inh 54.9
CCOc1ccccc1NC(=O)CN(C)S(=O)(=O)c1ccc2[nH]c3c(c2c1)CCCC3	none
O=C(O)/C=C/c1cccc(N=Cc2ccc([N+](=O)[O-])o2)c1	mHTT-CaM PPI inh 71
Cc1ccc2[nH]cc(CCN3CC(C(=O)Nc4ccccc4Cl)CC3=O)c2c1 (stereo unspecified)	none
O=C(Nc1cccc(-c2nc3ncccc3o2)c1)c1ccc(-c2ccccc2)cc1	none
COc1ccc(CC(=O)N2CCc3ccccc3C2)cc1	none
O=C(C=Cc1ccc(O)c2c1C(C(=O)OC(Cc1ccc(O)c(O)c1)C(=O)O)C(c1ccc(O)c(O)c1)O2)OC(Cc1ccc(O)c(O)c1)C(=O)O (stereo unspecified)	none (no result: mHTT-CaM PPI inh)
O=C(Nc1ccc(N2CCCCC2)cc1)c1ccccc1	none (no result: mHTT-CaM PPI inh)
O=C1C(=O)N(C(c2ccccc2)c2ccccc2)c2ccccc21	mHTT-CaM PPI inh 92
Cn1cc2c3c(cccc31)CN(C(=O)Cc1ccccc1Cl)CC2	mHTT-CaM PPI inh 50.3
CC1C(=O)N(c2ccc(F)cc2)CCN1C(=O)c1cccc(F)c1 (stereo unspecified)	none
O=C(NCCCn1ccnc1)c1ccc(C(=O)NCCCn2ccnc2)cc1	none
CCCCC[C@H](C)N1C[C@@H](COCc2ccccc2)Oc2cc(N3CCC[C@H]3C(N)=O)ccc2S1(=O)=O	mHTT-CaM PPI inh 69
N=C1S/C(=C\c2ccc(-c3cccc(Cl)c3)o2)C(=O)N1c1nccs1	mHTT-CaM PPI inh 57
O=C(CN1C(=O)C2CCCN2C(=O)c2ccccc21)NCCCN1CCCCC1 (stereo unspecified)	none
CCCCNC(=O)C1CC(=O)N(CCc2ccccc2)C1 (stereo unspecified)	none
O=C(O)c1ccc2nc(-c3cccc(-c4nc5ccc(C(=O)O)cc5[nH]4)c3)[nH]c2c1	none (no result: mHTT-CaM PPI inh)
COc1ccc(-c2[nH]nc3c2C(c2ccc(C(F)(F)F)cc2)C(C#N)=C(N)O3)cc1OC (stereo unspecified)	mHTT-CaM PPI inh 100
Cc1nc2c(C(=O)NCCc3ccccc3)cnn2c(C)c1Cc1cccc(Cl)c1	mHTT-CaM PPI inh 78
CC(=O)c1c(C(C)=O)c(C)n(-c2cc(Br)ccc2O)c1C	none
Clc1cc(Cl)cc(N/N=C/c2ccccn2)c1	none (no result: Pf apPOL block)
COc1cc(OC)c2c(-c3ccccc3)cc(=O)oc2c1C(CCN1CCCCC1)c1ccc2c(c1)OCO2 (stereo unspecified)	mHTT-CaM PPI inh 99
c1ccc(CSc2nnc3ccc(-c4ccccn4)nn23)nc1	none
NCCCCCCNC(=O)c1c(O)c2cccc3c2n(c1=O)CC3	mHTT-CaM PPI inh 100.0
CCc1ccccc1NC(=O)COc1ccc(Br)cc1C	none
